The values that follow come from PubChem BioAssay (NCATS).

Several values for one entry are separate records, joined by “and”; a condition that tells them apart may be missing. Equal entries are not always repeated. Inconclusive results are not listed. Where a call stands in place of a potency, no number is given. Activity calls are given as the source filed them. The call rests on the fitted dose curve; in most records, active means well fitted cell-killing curve with a large enough effect; inconclusive means small, poorly fitted or top-dose-only effect; inactive means flat fitted curve, though single readings scatter.
Potency means the concentration at half of the fitted maximal effect.

The assay can be described thus: Cellular viability qHTS for adrenocortical cancer (ACC) cell line NCI-H295R (AID 1963990). Further: nearly all actives have a fitted effect of over 60% in size. The conditions noted are these: CellTiter-Glo ATP luminescence, 48 h; series mostly up to 46.1 µM. In a few lines: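 Luminescent ATP read-out (CellTiter-Glo, 20 min RT) after 48 h drug exposure of NCI-H295R cells; a titration up to 46 uM final. Data normalized to doxorubicin (100% inhibition) and DMSO (0%); 4-parameter fit gives IC50, max response.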
(In general: In qHTS, concentration-response curves come from the screen itself.)
For `O=C(Nc1ccc(S(=O)(=O)N2CCOCC2)cc1)c1cc(Cl)ccc1NS(=O)(=O)c1ccc(Cl)s1`, the Potency is 20.6 µM (active) and 25.1 µM (active).
As for `O=C(c1ccc(F)cc1)C1CCN(CCn2c(=S)[nH]c3ccccc3c2=O)CC1`, the entry is “inactive”; as for `NC(=S)N/N=C/c1ncccc1N`, “inactive”; as for `N[C@H](C(=O)O)[C@@H](O)c1ccc(O)c(O)c1`, “inactive”.
As for `CCCSS/C(CCO)=C(\C)N(C=O)Cc1cnc(C)nc1N`, the figure is 9.2 µM (active).
With `Cc1cnc(Nc2ccc(F)cc2Cl)nc1-c1c[nH]c(C(=O)NC(CO)c2cccc(Cl)c2)c1` (stereo unspecified) the figure was 8.91 µM (active); with `CCOC(=O)c1c(N)sc2c1CCN(Cc1ccccc1)C2`, “inactive”.
As to `NNC(=O)CP(=O)(c1ccccc1)c1ccccc1`, the Potency was 16.4 µM (active).
With `COc1ccc(-n2c(SCCCN3C(=O)c4cccc5cccc(c45)C3=O)nnc2-c2ccncc2)cc1` the entry was “inactive”.
As for `Nc1ncnc2c1c(COc1cccc(Cl)c1)nn2C1CCOCC1`, the entry is “inactive”; as for `c1ccc(OCc2ccc(CCCN3CCOCC3)cc2)cc1`, “inactive”.
As for `CCCCC(CC)CN1CN(CC(CC)CCCC)CC(C)(N)C1` (stereo unspecified), the entry is “inactive”; as for `O=C(Cc1ccccc1)Nc1nnc(CCSCCc2nnc(NC(=O)Cc3ccccc3)s2)s1`, “inactive”; as for `O=C1NC(=O)/C(=C/c2ccc3nccnc3c2)S1`, “inactive”.
For `O=C(NO)c1cnc(NC2(c3cccc(F)c3)CCCCC2)nc1`, the Potency was 3.16 µM (active).
With `CCOC(=O)C1=C(C)NC(C)=C(C(=O)OC)C1c1cccc([N+](=O)[O-])c1` (stereo unspecified) the figure was 16.4 µM (active); with `Cc1cc(O)c2ccccc2c1O`, 20.6 µM (active); with `COC(=O)N(CC(=O)O)Cc1cccc(OCc2nc(-c3ccc(Cl)cc3)oc2C)c1`, “inactive”.
With `OC(CCN1CCCCC1)(c1ccccc1)C1CCCCC1` (stereo unspecified) the figure was 4.61 µM (active); with `O=C(Nc1ccccc1)OCC(CN1CCCCC1)OC(=O)Nc1ccccc1` (stereo unspecified), 23.1 µM (active); with `C[C@H](N)C(=O)N[C@@H](C)C(=O)NC1[C@H]2CN(c3nc4c(cc3F)c(=O)c(C(=O)O)cn4-c3ccc(F)cc3F)C[C@@H]12` (stereo partly specified), “inactive”.
With `C=CC[N+]1([C@H]2C[C@H]3[C@@H]4CC[C@H]5C[C@H](O)[C@@H](N6CCOCC6)C[C@]5(C)[C@H]4CC[C@]3(C)[C@H]2OC(C)=O)CCCC1` the entry was “inactive”; with `CC#CC(=O)N1CCC[C@H]1c1nc(-c2ccc(C(=O)Nc3ccccn3)cc2)c2c(N)nccn12`, “inactive”; with `COc1ccc2cc(CCC(C)=O)ccc2c1`, “inactive”.
Regarding `CCN(CCCc1ccccc1)CCCc1ccccc1`, the Potency entry is “inactive”.
As for `Nc1n[n+]([O-])c2ccccc2[n+]1[O-]`, the figure is 17.8 µM (active).
